BAZ2B inh = blocks human BAZ2B. AlphaScreen BAZ2B-H3K14Ac peptide displacement. 360,000 tested, 4.4% active. Potency, µM (top dose mostly 114 µM), inactives show at the highest dose activity change, negative = inhibition, usual class: inhibitors. Q9UIF8; also: % is scaled to controls: 0 for no effect and ±100 for the full control effect; nearly all actives have a fitted effect of over 60% in size
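AlphaScreen displacement: compounds (up to 110uM) incubated 30 min at room temperature with a preformed 50 nM BAZ2B/50 nM biotinylated H3K14Ac peptide complex in PBS pH 7.4 with Tween-20. Donor and acceptor beads at 10 ug/mL final added, 20 min light-protected before reading.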
HP1b chromo inh = blocks HP1-beta chromodomain binding to methylated histone tails | P83916 | AlphaScreen HP1-beta / biotin-H3K9me3 peptide binding | Potency, µM (series often up to 114 µM), for the others: at the highest dose activity change, negative = inhibition, actives largely listed as inhibitors | 390,000 tested, 0.56% active; also: nearly all actives have a fitted effect of over 70% in size
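AlphaScreen: HP1-beta (50 nM) preformed 30 min with biotin-H3(1-18)K9me3 peptide (50 nM) in PBS pH 7.4, 0.01% Tween-20. Compound added for 30 min at RT, then streptavidin donor/nickel chelate acceptor beads (10 ug/mL) for 30 min.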
G9a inh = blocks human histone lysine methyltransferase G9a; Q96KQ7; G9a H3K9 monomethylation, AlphaScreen, 2 h; Potency, µM (highest dose often 102 µM), inactives show at the top dose activity, negative = inhibition, actives largely listed as inhibitors; 350,000 tested, 8.8% active; also: % is scaled to controls: 0 for no effect and ±100 for the full control effect; nearly all actives have a fitted effect of over 75% in size
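Step 1: enzyme (final 20 nM) with compound, 15 min RT. Step 2: substrate peptide 500 nM and SAM 20 uM, 2 h RT. Step 3: anti-H3K9me1 antibody and AlphaScreen beads, 10 min, then plate read.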
JMJD2A Tudor = blocks the human JMJD2A Tudor domain; AID 504339; 390,000 tested, 4.4% active; AlphaScreen JMJD2A-Tudor / H3K4me3 peptide binding; O75164; Potency, µM (doses to about 114 µM), for the others: at the top dose activity change, negative = inhibition, hits mostly inhibitors; also: % is scaled to controls: 0 for no effect and ±100 for the full control effect; nearly all actives have a fitted effect of over 50% in size
L3MBTL1 block = inhibitors of human L3MBTL1; Q9Y468; AlphaScreen L3MBTL1–H3K9me1 peptide binding; Potency, µM (doses to about 57.1 µM), inactives show at the top dose activity, negative = inhibition, actives largely listed as inhibitors; 230,000 tested, 0.66% active; also: % is scaled to controls: 0 for no effect and ±100 for the full control effect; nearly all actives have a fitted effect of over 60% in size
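L3MBTL1 50 nM + b-AHA-H3(1-15)K9me1 75 nM, 30 min RT; compound added, 30 min RT; streptavidin donor/Ni-chelate acceptor beads 10 ug/mL each final, 30 min RT dark; AlphaScreen read.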
Starred values were filed as active, the others as inactive; [ ] = another dose, or the depositor's remark. Hits are enriched below; roughly 11% of the tested compounds scored in any of these assays. Calls follow the shape of the dose curve; as a rule, active = well fitted inhibition curve with a large enough effect; inconclusive = small, poorly fitted or top-dose-only effect; inactive = no such curve, though single readings can be large or run the other way. Potency is read from the fitted curve at half-maximal effect.

How did CCc1nnc(NC(=O)c2cc(C)nc3ccccc23)s1 do in these assays?
BAZ2B inh: -18%; HP1b chromo inh: 13%; G9a inh: inconclusive; JMJD2A Tudor: -17%; L3MBTL1 block: 3%

What do the screens show for `O=C(Cn1c(=O)n(Cc2nc(-c3ccccc3)no2)c(=O)c2cc3c(cc21)OCO3)Nc1ccc(Cl)cc1`?
BAZ2B inh: -22%; HP1b chromo inh: 30%; G9a inh: -21%[59 µM]; JMJD2A Tudor: -1%

Results for CN1C(=O)/C(=C2/C=Cc3ccccc3N2CCCS(=O)(=O)O)SC1=S ?
BAZ2B inh: 45µM*; HP1b chromo inh: inconclusive; G9a inh: inconclusive; JMJD2A Tudor: inconclusive

What do the screens show for `O=c1c2c3c(sc2n(CCN2CCCC2)c(=O)n1Cc1ccco1)CCCCC3`?
BAZ2B inh: -35%; HP1b chromo inh: inconclusive; G9a inh: 3%; JMJD2A Tudor: 79µM*; L3MBTL1 block: -5%

Results for Cc1nc(SCc2nc3c(O)cccc3[nH]2)c2oc3ccccc3c2n1 ?
HP1b chromo inh: 24%; JMJD2A Tudor: 28µM*; L3MBTL1 block: 11%

Results for COc1cccc(/C(O)=C2/C(=O)C(=O)N(Cc3cccnc3)C2c2ccco2)c1 (centres undefined) ?
BAZ2B inh: -34%; HP1b chromo inh: 20%; G9a inh: 45µM*; JMJD2A Tudor: inconclusive; L3MBTL1 block: -26%

Results for COc1ccc(/C=C2\SC(=S)N(CCC(=O)Nc3ccccc3C(=O)O)C2=O)cc1 ?
BAZ2B inh: inconclusive; HP1b chromo inh: inconclusive; G9a inh: 71µM*; JMJD2A Tudor: inconclusive

What do the screens show for `O=C(NCc1ccccn1)C1(C(F)(F)F)CC(CCCO)CCCO1` (centres undefined)?
HP1b chromo inh: 24%; JMJD2A Tudor: -6%

How did O=C(Nc1cccc2cccnc12)OCc1ccccc1 do in these assays?
HP1b chromo inh: 12%; JMJD2A Tudor: -27%

Results for O=C(N/N=C/c1ccc(O)cc1O)c1ccc(CN2C(=O)c3cccc4cccc2c34)cc1 ?
BAZ2B inh: -2%; HP1b chromo inh: 55%; G9a inh: 79µM*; JMJD2A Tudor: 4%; L3MBTL1 block: 6%

How did CC(C)(C)c1ccc(C(=O)NCC(c2ccco2)S(=O)(=O)c2ccccc2)cc1 (centres undefined) do in these assays?
BAZ2B inh: -1%; HP1b chromo inh: 21%[57 µM]; G9a inh: -30%[59 µM]; JMJD2A Tudor: -18%

How did Cc1ccccc1NC(=O)Cn1c(=O)oc2cc(Br)ccc21 do in these assays?
BAZ2B inh: -2%; HP1b chromo inh: 73%; G9a inh: -30%[59 µM]; JMJD2A Tudor: -33%

What do the screens show for `O=C(NCC(c1cccnc1)N1CCc2ccccc2C1)C(=O)Nc1cccc(Cl)c1` (centres undefined)?
BAZ2B inh: -3%; HP1b chromo inh: 28%; G9a inh: -32%[59 µM]; JMJD2A Tudor: -15%

How did CCc1ccc(NC(=O)c2cc(-c3ccc(OC)cc3)on2)cc1 do in these assays?
BAZ2B inh: 56µM*; HP1b chromo inh: 25%; G9a inh: -11%; JMJD2A Tudor: -22%

Results for CC(C)OC(=O)C(CC(=O)O)NCc1ccccc1 (centres undefined) ?
BAZ2B inh: -36%; HP1b chromo inh: inconclusive; G9a inh: inconclusive; JMJD2A Tudor: 11µM*; L3MBTL1 block: -2%

How did O=C(COc1ccc(Br)cc1Cl)NC(=S)Nc1ccccn1 do in these assays?
BAZ2B inh: -16%; HP1b chromo inh: 5%; G9a inh: 79µM*; JMJD2A Tudor: -12%

How did CCOC(=O)c1ccc(NC(=O)C2CCCN(c3ccc(Sc4ccc(C)cc4)nn3)C2)cc1 (centres undefined) do in these assays?
BAZ2B inh: -2%; HP1b chromo inh: 34%; G9a inh: -33%[59 µM]; JMJD2A Tudor: -10%

How did Cc1ccc(S(=O)(=O)NCC2CCC(C(=O)NCCc3ccc(Cl)cc3)CC2)cc1 (centres undefined) do in these assays?
BAZ2B inh: 4%; HP1b chromo inh: 25%; G9a inh: -1%[59 µM]; JMJD2A Tudor: -15%

How did CCOC(=O)C1CCCN(Cc2nc(N)nc(Nc3ccc(Cl)cc3)n2)C1 (centres undefined) do in these assays?
BAZ2B inh: 50µM*; HP1b chromo inh: 32%; G9a inh: inconclusive; JMJD2A Tudor: 18%[11.4 µM]

What do the screens show for `CCC(CC)CN1CCN=C1Nc1ccccc1`?
BAZ2B inh: -3%; HP1b chromo inh: 22%; G9a inh: -3%[2.33 µM]; JMJD2A Tudor: -11%; L3MBTL1 block: 2%

What do the screens show for `CN(C)CC[C@@](O)(c1ccccc1)c1ccccc1Cl`?
G9a inh: -1%[12.7 µM]

What do the screens show for `O=C(CCC(=O)c1ccc(F)cc1)OCc1nnc(-c2ccc([N+](=O)[O-])cc2)o1`?
BAZ2B inh: inconclusive; HP1b chromo inh: 23%; G9a inh: 26%[12.7 µM]; JMJD2A Tudor: -21%; L3MBTL1 block: -10%

How did Nc1cc2c(cc1C(=O)c1ccccc1)OCCO2 do in these assays?
BAZ2B inh: 40µM*; HP1b chromo inh: -34%; JMJD2A Tudor: inconclusive; L3MBTL1 block: -22%

Results for Cc1ccc(C(=O)/C=C/C(=O)c2ccc(C)cc2)cc1 ?
BAZ2B inh: 6%; HP1b chromo inh: inconclusive; G9a inh: 1.6µM*; JMJD2A Tudor: -23%; L3MBTL1 block: 13%

What do the screens show for `Cc1ccc(NC(=O)Cn2c(=O)n(CCC(=O)NCc3ccccc3Cl)c(=O)c3ccccc32)cc1`?
BAZ2B inh: inconclusive; HP1b chromo inh: 75%; G9a inh: 5%[59 µM]; JMJD2A Tudor: -16%

What do the screens show for `Oc1ccc(N2CCN(Cc3nc4ccccc4[nH]3)CC2)cc1`?
BAZ2B inh: -35%; HP1b chromo inh: inconclusive; G9a inh: 11µM*; JMJD2A Tudor: 50µM*

How did Cc1ccc(S(=O)(=O)Nc2ccc3c(c2)CCCN3C(=O)c2cccs2)cc1 do in these assays?
BAZ2B inh: -23%; HP1b chromo inh: -4%; G9a inh: 3%[59 µM]; JMJD2A Tudor: -28%

How did COc1cccc(NC(=O)CN(C)C(=O)c2cc(-c3ccc(C)o3)nc3ccccc23)c1 do in these assays?
BAZ2B inh: -32%; HP1b chromo inh: 1%; G9a inh: inconclusive; JMJD2A Tudor: inconclusive; L3MBTL1 block: 3%

Results for Cc1ccc(C)c(N2CCN(C(=O)CN3C(=O)COc4ccc(S(=O)(=O)N5CCOCC5)cc43)CC2)c1 ?
BAZ2B inh: -8%; HP1b chromo inh: 1%; G9a inh: -7%[59 µM]; JMJD2A Tudor: -14%

Compound activity as filed in PubChem.
